Source: PubChem BioAssay (National Center for Advancing Translational Sciences (NCATS))
Hits are enriched below; roughly 4.7% of the tested compounds scored in any of these assays.
TRHR agonist: activates the human TRH receptor | P34981 | TRHR cells, calcium flux fluo-8, FDSS agonist mode | activation, % at 2 µM | 0.18% of 360,000 active; also: 0% is about no effect
Target sequence (P34981 whole entry, looked up): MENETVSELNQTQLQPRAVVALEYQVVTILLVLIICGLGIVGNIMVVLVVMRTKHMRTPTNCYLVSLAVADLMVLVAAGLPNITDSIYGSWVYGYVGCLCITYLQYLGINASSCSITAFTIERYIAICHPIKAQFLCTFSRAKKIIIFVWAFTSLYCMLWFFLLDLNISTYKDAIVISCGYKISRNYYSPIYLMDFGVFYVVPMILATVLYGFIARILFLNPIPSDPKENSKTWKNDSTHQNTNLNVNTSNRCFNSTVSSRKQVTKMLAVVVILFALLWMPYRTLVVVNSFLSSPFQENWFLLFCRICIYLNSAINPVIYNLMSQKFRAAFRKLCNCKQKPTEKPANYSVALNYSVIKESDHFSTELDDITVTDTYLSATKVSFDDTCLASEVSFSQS
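Agonist-mode FDSS calcium read (Ex 480/Em 530, 1 s cycles) in 1536-well TRHR cells with fluo-8 dye, after 10-cycle baseline and 23 nL compound addition; TRH at EC20 (10 nM final) added afterwards for the enhancer phase.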
TRHR enhancer: TRH receptor (human) allosteric enhancement; P34981; TRHR cells, fluo-8 calcium fluorescence, EC20 TRH enhancement; enhancement, % at 2 µM; 0.66% of 360,000 active; AID 493056; in the data active = enhancement above about 30%; also: 0% is about no effect
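TRHR-expressing cells loaded with fluo-8 calcium dye were read kinetically (ex 480/em 530) during compound addition, then stimulated with an EC20 of TRH (10 nM final). Enhancement of the Gq-mediated intracellular calcium response was scored.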
D1 PAM: human D1 dopamine receptor positive modulation | HEK293 TREx D1 cells, calcium flux, dopamine EC20 potentiation | P21728 | AID 504651 | 0.036% of 360,000 active | potentiation, % at 10 µM; in the data active = potentiation above about 30%; also: 0% is about no effect
D1 ag: activates the human D1 dopamine receptor; HEK293 T-REx D1 cells, calcium flux, agonist mode; activation, % at 2 µM; 1% of 360,000 active; also: 0% is about no effect
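Agonism was scored from calcium flux recorded over 180 s (1 read/s) after pintool compound addition, following a 10-cycle baseline. Cells were inducible force-coupled HEK293 TREx D1, plated overnight at 30 C and loaded with no-wash calcium dye.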
D1 antagonist: antagonists of human D1 dopamine receptor; P21728; 3.2% of 360,000 active; activity change, negative = inhibition, % at 10 µM; HEK293 TREx D1 cells, calcium flux, dopamine EC80; stronger effect = lower value; in the data active = activity change below about -30%; also: % is scaled to controls: 0 for no effect and ±100 for the full control effect
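Inducible Hek293 Trex D1 cells (tetracycline, overnight, 30 C). Calcium dye 30–90 min RT. Antagonist mode: EC80 dopamine added after 180 s compound read.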
Active calls of the source: *. Rule as the data show it, unless noted: active = activation above about 30%; inactive = the rest.

How did COc1ccc(NC(=O)c2cc(C3CC3)nc3c2c(C)nn3-c2ccccc2)c(OC)c1 do in these assays?
TRHR agonist: 1; TRHR enhancer: -5; D1 PAM: 0; D1 ag: 2; D1 antagonist: -17

How did COc1cccc(NC(=O)Cn2c(=O)n(-c3cccc(OC)c3)c(=O)c3sc4ccccc4c32)c1 do in these assays?
TRHR agonist: -2; TRHR enhancer: -7; D1 PAM: -2; D1 ag: 5; D1 antagonist: -18

Results for O=C(CCN1CCCCC1)NNC(=S)NC(=O)c1ccc(Br)cc1 ?
TRHR agonist: -1; TRHR enhancer: -1; D1 PAM: -1; D1 ag: 3; D1 antagonist: -36*

What do the screens show for `Cn1cc(CNC(=O)COc2ccc(Cl)cc2Cl)cn1`?
TRHR agonist: -1; TRHR enhancer: 8; D1 PAM: -4; D1 ag: 6; D1 antagonist: 5

Results for COc1ccc(OCC(O)CNC(=O)Nc2cc(F)ccc2C)cc1 (stereo not given) ?
TRHR agonist: 0; TRHR enhancer: 3; D1 PAM: -7; D1 ag: -1; D1 antagonist: -41*

Results for O=C(NC1CCCCC1)C1CCN(S(=O)(=O)c2cccc3cccnc23)CC1 ?
TRHR agonist: 0; TRHR enhancer: -2; D1 PAM: -9; D1 ag: 3; D1 antagonist: -65*

What do the screens show for `Cc1ccc(OCCN2CCN(c3nc(NCc4ccco4)c4ccccc4n3)CC2)cc1`?
TRHR agonist: 0; TRHR enhancer: 0; D1 PAM: -10; D1 ag: 7; D1 antagonist: -33*

How did Cc1cc(OCC(=O)Nc2ccc(N3CCN(C)CC3)cc2)ccc1Cl do in these assays?
TRHR agonist: 0; TRHR enhancer: -6; D1 PAM: -19; D1 ag: 24; D1 antagonist: -83*

Results for CCOC(=O)c1ccn(-c2nc(-c3cccc(OC)c3)cc(C(F)(F)F)n2)n1 ?
TRHR agonist: -1; TRHR enhancer: 5; D1 PAM: 0; D1 ag: -1; D1 antagonist: -5

How did Cc1cc(C)n(CCN(C)C(=O)c2cc(COc3c(F)cccc3F)on2)n1 do in these assays?
TRHR agonist: -2; TRHR enhancer: 9; D1 PAM: -1; D1 ag: -1; D1 antagonist: -50*

Results for CCn1ccc2cc(S(=O)(=O)N3CCCN(C(=O)NCCOC)CC3)ccc21 ?
TRHR agonist: 0; TRHR enhancer: -2; D1 PAM: -2; D1 ag: 4; D1 antagonist: 24

What do the screens show for `CN(C)C(=S)Nc1nc2ccccc2s1`?
TRHR agonist: 0; TRHR enhancer: 0; D1 PAM: -4; D1 ag: 2; D1 antagonist: -30*

What do the screens show for `O=C1CCc2cc(S(=O)(=O)N3CCC(C(=O)Nc4nccs4)CC3)ccc2N1`?
TRHR agonist: 0; TRHR enhancer: -4; D1 PAM: 0; D1 ag: 4; D1 antagonist: 17

How did Cc1ccc([N+](=O)[O-])cc1S(=O)(=O)Nc1cccc(-c2ccc(N3CCOCC3)nn2)c1 do in these assays?
TRHR agonist: 1; TRHR enhancer: 0; D1 PAM: -2; D1 ag: 3; D1 antagonist: -3

How did CCCC(=O)N(c1ccc2oc3c(c2c1)CCCC3)S(=O)(=O)c1cc(C)ccc1C do in these assays?
TRHR agonist: 1; TRHR enhancer: -2; D1 PAM: -3; D1 ag: 2; D1 antagonist: -46*

What do the screens show for `Cn1cc(S(=O)(=O)c2ccc(Cl)cc2)c(=O)c2cc(F)c(N3CCCCCC3)cc21`?
TRHR agonist: 1; TRHR enhancer: 35*; D1 PAM: 1; D1 ag: 0; D1 antagonist: 7

What do the screens show for `CCCN1C2CCCC1CC(NC(=O)c1cc(OC)cc(OC)c1)C2` (stereo not given)?
TRHR agonist: 1; TRHR enhancer: 0; D1 PAM: -9; D1 ag: -3; D1 antagonist: -34*

Results for COc1ccc(C(=O)/C=C/c2ccccc2)c(OC)c1 ?
TRHR agonist: 0; TRHR enhancer: -1; D1 PAM: 2; D1 ag: -4; D1 antagonist: -11
